Assay results published in PubChem BioAssay (NCI).
Compounds without any hit were thinned out: in the full panel of roughly 83,000, 20% have a hit.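 Plates (96-well) were seeded with cells, treated with compound at one concentration, and incubated for 48 hours before percent growth was determined.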 Values without a mark were called inactive. Activity calls are given as the source filed them. Rule for the calls: active = growth percent below 10; inactive = the rest.

Columns and labels:
Assay in all cases: NCI-60 one-dose screen, 48 h (100 = growth as untreated, 0 = no growth, -100 = all killed)
Settings in all cases: 10 µM unless noted
T-47D breast = tested on: T-47D breast
BT-549 breast = tested on: BT-549 breast
MDA-MB-435 melanoma = tested on: MDA-MB-435 melanoma
SW-620 colon = tested on: SW-620 colon
MCF7 breast = tested on: MCF7 breast
HCT-116 colon = tested on: HCT-116 colon
HCC-2998 colon = tested on: HCC-2998 colon
KM12 colon = tested on: KM12 colon

Structure (SMILES) | growth (T-47D breast) | growth (BT-549 breast) | growth (MDA-MB-435 melanoma) | growth (SW-620 colon) | growth (MCF7 breast) | growth (HCT-116 colon) | growth (HCC-2998 colon) | growth (KM12 colon)
Nc1nc(-c2cccc([N+](=O)[O-])c2)c(N=Nc2cccc(Cl)c2)s1 | 13.6% | 48.7% | 53.3% | 52.4% | 19.1% | 33.2% | 27.2% | 25.7%
CS(=O)(=O)c1nccc(-c2c(-c3ccc(F)c(OCCc4ccccc4)c3)nc3sccn23)n1 | -4.49% (active) | 104% | 104% | 103% | 4.77% (active) | 92.5% | -46.4% (active) | 77.5%
CCc1ccc(NC(=O)N[C@@H](Cc2cc(F)cc(F)c2)C(=O)N[C@@H]2C(=O)N3CCC[C@H]3C(=O)N3CCO[C@H](C)[C@H]3C(=O)N[C@@H](CO)C(=O)N3C[C@H](C)C[C@H]3C(=O)O[C@H]2C)c(F)c1 | 35.7% | 33.3% | 20.3% | 35.7% | 15.7% | 11.6% | 26% | 39.6%
C#CCOc1ccccc1C(Nc1ccccc1)c1nnnn1C1CCCCC1 (stereo not drawn) | 93% | 109% | 101% | 104% | 94.3% | 84.3% | 106% | 94.6%
Cc1cn(-c2cc(NC(=O)c3cncc(C#Cc4cnc5ccc(O[C@@H]6CCOC6)nn45)c3)cc(C(F)(F)F)c2)cn1 | -28.6% (active) | -96% (active) | -83.1% (active) | 6.01% (active) | -52% (active) | -95.7% (active) | -13.7% (active) | -21.5% (active)
O=[N+]([O-])c1ccc(-c2nnc(SCc3ccc(O)c4ncccc34)n2-c2ccccc2)cc1 | 24.1% | 20% | 14% | 18.6% | 11.4% | 12.4% | 41.9% | 19.2%
CCn1c2ccc(/C=N/NS(=O)(=O)CCN(C)C)cc2c2cc(/C=N/NS(=O)(=O)CCN(C)C)ccc21 | 102% | 99.1% | 96.9% | 90.8% | 89.4% | 99.4% | 104% | 106%
COc1ccc([C@H]2[C@H](O)C(=O)N2c2cc(OC)c(OC)c(OC)c2)cc1O | 75.8% | -9.8% (active) | -13.1% (active) | 17% | 8.66% (active) | -8.58% (active) | 19.5% | 13.1%
COc1cc(-c2noc(C[C@@H](NC(=O)OCc3ccccc3)C(C)C)n2)cc(OC)c1OC | 90.2% | 105% | 106% | 98.5% | 87.3% | 101% | 103% | 105%
NC(=O)C(=Cc1ccc(Cl)cc1)C(N)=O | 45.2% | 58.1% | 69.6% | 52.2% | 34.4% | 52.2% | 85.7% | 85.2%
c1cncc(-c2cn3nc(-c4c[nH]c5ccccc45)sc3n2)c1 | 69.7% | 33.3% | -38% (active) | 28.6% | 34.7% | 28.8% | 59.1% | 26.6%
O=C(Nc1ccc(F)cc1)c1cc(-c2ccc(F)cc2F)ccc1O | -4.71% (active) | -10.3% (active) | 5.11% (active) | 17% | 2.19% (active) | 2.09% (active) | 31.5% | 6.07% (active)
O=C1C[C@@H](c2ccccc2)Oc2c(Cc3ccccc3O)c(O)c(Cc3cc(Cc4cc(Cc5ccccc5O)ccc4O)ccc3O)c(O)c21 | 94% | 104% | 93.8% | 99.3% | 92.2% | 96.7% | 106% | 92.8%
O=C(NNc1nc2cc(F)cc(F)c2n2cccc12)c1ccncn1 | -1.57% (active) | 12.2% | 26.3% | 20.8% | 4.99% (active) | 18.6% | 57.5% | 21.6%
C/C(Cc1ccc(Cl)cc1)=C(/c1ccccc1)c1ccc(OCCN)cc1 | 101% | 95.3% | 95.1% | 102% | 99.9% | 102% | 99% | 103%
COc1ccc(OC)c([C@H]2c3[nH]c4ccccc4c3C[C@H]3C(=O)N(CCCCCCC(=O)NO)CC(=O)N23)c1 | 65% | 107% | 85% | 72.5% | 72.2% | 66.8% | 99.9% | 91.7%

Structure (SMILES) | growth (T-47D breast) | growth (BT-549 breast) | growth (MDA-MB-435 melanoma) | growth (SW-620 colon) | growth (MCF7 breast) | growth (HCT-116 colon) | growth (HCC-2998 colon) | growth (KM12 colon)
COc1ccc(OC)c(NC2=C(Cl)C(=O)C(C)=C(C)C2=O)c1 | -5.07% (active) | 102% | 106% | 98.8% | 80.5% | 57.6% | 108% | 93.8%
COc1cc(/C=N/n2cnc3oc(-c4ccccc4)cc3c2=N)cc(CN2CCOCC2)c1O | 81.6% | 109% | 60.8% | 86.1% | 73.8% | 29.8% | 101% | 41.1%
Nc1cc(F)ccc1NC(=O)c1ccc(NC(=O)C/C=C/c2cccnc2)cn1 | 5.13% (active) | 25.3% | 13.7% | 10.6% | 5.2% (active) | -13.2% (active) | 15.5% | 24.5%
COc1cc2c3c(n(CCCN4CCCCC4)c(=O)c2cc1OC)-c1cc2c(cc1C3=O)OCO2 | -64.6% (active) | -59.7% (active) | -81.4% (active) | -92.5% (active) | -75.5% (active) | -71.9% (active) | -86.8% (active) | -85.4% (active)
ClC(Cl)c1nc(-c2cccs2)n2nc(-c3ccccc3)cc2n1 | 2.65% (active) | 87.4% | -9.17% (active) | -1.61% (active) | -4.41% (active) | -23.7% (active) | -71.3% (active) | -36.4% (active)
CS(=O)(=O)c1ccc2c(c1)c1c(n2C(=O)c2ccc(Cl)cc2)CCCC1 | 18.1% | 33% | -24.3% (active) | 13.6% | 17.8% | 27.6% | 59.9% | 29.8%
Cc1nn(-c2ccc(Br)cc2)c2nc(CCl)[nH]c(=O)c12 | 91.5% | 101% | 103% | 110% | 82.3% | 98.3% | 105% | 83.6%
NS(=O)(=O)c1ccc(Nc2nc(N/N=C/c3ccc(C(F)(F)F)cc3)nc(Nc3ccccc3)n2)cc1 | 31.3% | 48.9% | 19.9% | 54.8% | 10.3% | 9.73% (active) | 53.1% | 21.7%
O=c1cc(-c2ccccc2)nc2sc(-c3c[nH]c4ccc(Br)cc34)nn12 | 75.2% | 108% | 101% | 105% | 67.9% | 103% | 109% | 103%
C#C[C@]1(O)CC[C@H]2[C@@H]3CC=C4c5sc(Nc6cc(Cl)ccn6)nc5CC[C@]4(C)[C@H]3CC[C@@]21C | 36.6% | 20% | -61.6% (active) | -1.44% (active) | -64% (active) | 14.4% | 39.8% | -0.602% (active)
CS(=O)(=O)c1ccc2c(c1)c1c(n2Cc2ccc(Cl)cc2)CCCC1 | 51.9% | 89% | 31.1% | 74.1% | 72.6% | 61.9% | 85.5% | 66.6%
COc1ccc(/C=N/Nc2nc(N/N=C/c3ccc(OC)cc3O)nc(N3CCOCC3)n2)c(O)c1 | 42.4% | 90.3% | 81% | 36.3% | 51.7% | 34.4% | 81.1% | 51.4%
Clc1ccc(-c2csc(Nc3cccc(Nc4csc(-c5ccc(Cl)cc5)n4)c3)n2)cc1 | 26.8% | 112% | 88.6% | 86.6% | 60.7% | 67.2% | 89.3% | 67.6%
O=C(/C=C1\C=CN(CCCCF)c2ccccc21)n1ccc2ccccc21 | 91% | 114% | 106% | 105% | 91.8% | 105% | 106% | 112%
Cc1occc1-c1nc2s/c(=C\c3cn(-c4ccccc4)nc3-c3ccccc3)c(=O)n2n1 | 95.2% | 97.7% | 98.9% | 97.5% | 91.9% | 98.7% | 101% | 102%
